Screening results (PubChem)
Most compounds without a hit are left out; they make up all but 19% or so of the library.
ELG1 repair inh – ELG1-dependent DNA repair inhibition | AID 504467 | actives 2.3% (n = 330,000) | Potency, µM (doses to about 46.1 µM), without a hit: at the top dose activity change, negative = inhibition, actives largely listed as inhibitors | HEK293T ELG1-luciferase reporter, luminescence, 16 h; DNA damage induced by 5-fluorouridine; further: potency means the concentration at half of the fitted maximal effect; nearly all actives have a fitted effect of over 55% in size
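HEK293T cells expressing luciferase-tagged ELG1 (2,000/well) received 5-Fluorouridine plus compound or DMSO for 16 hr at 37 °C. Luciferase was read by ONE-Glo luminescence after 30 min at room temperature.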
DT40 TDP1 no CPT – qHTS for Inhibitors of human tyrosyl-DNA phosphodiesterase 1 (TDP1): qHTS in cells in absence of CPT; AID 686978, 2013; actives 15% (n = 420,000); Potency, µM (top dose mostly 46.2 µM), for the others: at the top dose activity change, negative = growth inhibition, most hits filed as inhibitors; DT40 Tdp1-/- hTDP1 cells, no CPT, ATP luminescence, 48 h; further: potency means the concentration at half of the fitted maximal effect; nearly all actives have a fitted effect of over 55% in size
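Growth of hTDP1-complemented DT40 Tdp1-knockout cells is measured by ATP luminescence after at least 48 hr compound exposure at 37 °C, with DMSO substituting for the 20 nM CPT used in the parallel screen.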
HT1080 IDH1KD tx – kills HT-1080 cells with IDH1 knockdown; HT-1080 IDH1 knockdown viability, ATP luminescence, 48 h; Potency, µM (doses to about 46.1 µM), for the others: at the highest dose activity, negative = toxicity, usual class: cytotoxic; actives 2% (n = 360,000);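 further: potency means the concentration at half of the fitted maximal effect; 0% = DMSO wells and -100% = cell-free medium wells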
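% activity derives from luminescence (CellTiter-Glo), normalised to DMSO and no-cell wells. HT-1080-IDH1KD cells, 750/well, had 48 h compound exposure at 37 °C.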
IL1B secr inh – blocks inflammasome-driven IL-1 beta release. actives 4.7% (n = 360,000). activity change, % at 57.5 µM. THP-1 LPS/ATP IL-1B secretion, AlphaLISA, 16 h; active compounds read low; in the data active means activity change below about -50%; inconclusive means mostly about -30% to -49%
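Secreted IL-1B measured by AlphaLISA bead assay after 16 h compound exposure of THP-1 cells; compounds (final up to 57.5 uM) added 1 h before LPS (250 ng/mL) and ATP (1.25 mM) stimulation; lower signal means less secretion.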
HT1080NT lethal – kills 2HG-producing HT-1080-NT fibrosarcoma cells | actives 1.6% (n = 360,000) | Potency, µM (highest dose often 46.1 µM), without a hit: top-dose activity, negative = less viability, most hits filed as cytotoxic | HT-1080-NT fibrosarcoma viability, CellTiter-Glo ATP luminescence, 48 h;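 further: NT is the 2HG producing partner of a matched IDH1 knockdown line; potency means the concentration at half of the fitted maximal effect; 0% = DMSO-treated cells and -100% = media-only wells without cells; nearly all actives have a fitted effect of over 55% in size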
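Fibrosarcoma NT cells, 750 per well in 5% FBS RPMI, were exposed to compound for 48 hours. Viability: CellTiter-Glo luminescence.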
DT40 TDP1 CPT – growth inhibition of DT40 Tdp1-/-;hTDP1 cells with camptothecin (screen for TDP1 inhibitors); chicken DT40 Tdp1-/-;hTDP1 cells + 20 nM CPT, ATP luminescence, 48 h; Potency, µM (series often up to 46.2 µM), for inactives: at the top dose activity change, negative = growth inhibition, usual class: inhibitors; actives 12% (n = 420,000); AID 686979; further: potency means the concentration at half of the fitted maximal effect; nearly all actives have a fitted effect of over 55% in size
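Chicken DT40 Tdp1-/- cells stably complemented with human TDP1 were seeded at 400 cells/well in medium containing 20 nM camptothecin, exposed to pin-transferred compounds, and grown at 37 °C for at least 48 hr. Viability was read as ATP luminescence.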
The depositor's hits bear a star; ? = inconclusive; · = not tested or not shown; [ ] = remark or other dose. Unless noted, the call rests on the fitted dose curve; in most records, active means well fitted curve in the direction sought with a large enough effect; inconclusive means small, poorly fitted or top-dose-only effect, or another doubt; inactive means no such curve, though single readings can be large; an effect the other way counts as inactive or inconclusive. Unless noted, on the % scale 0 is the no-effect control and ±100 the full control effect.

SMILES | ELG1 repair inh | DT40 TDP1 no CPT | HT1080 IDH1KD tx | IL1B secr inh | HT1080NT lethal | DT40 TDP1 CPT
COc1ccc(-n2c(-c3ccc(Cl)cc3)cc3c2CC(C)(C)CC3=O)c(OC)c1 | · | 18.4µM* | · | · | · | 23.1µM*
Cc1ccc(Cl)c(OCCN2CCc3ccccc3C2)c1 | -8.4% | 23.1µM* | -12.6% | -11.4 | -9.5% | ?
CCOC(=O)c1cnc2ccc(OC)cc2c1Nc1ccc(N2CCN(C)CC2)cc1 | ? | 20.6µM* | 23.1µM* | -24.2 | ? | 23.1µM*
O=C(CC1(O)C(=O)Nc2ccccc21)c1ccccc1O (stereo unspecified) | 1.8% | -5.2% | 17.1% | 41.0 | 26.8% | 2.8%
C=CCc1cccc(/C=N/NC(=O)CNc2cccc3ccccc23)c1O | 1.6% | 5.8µM* | ? | 27.5 | ? | 4.61µM*
NC(N)=Nc1nc2cc([N+](=O)[O-])ccc2o1 | ? | 10.3µM* | -5.0% | ? | 9.4% | 10.3µM*
O=C(CCN1CCCCC1)NNC(=S)NC(=O)c1ccc(Br)cc1 | -4.8% | ? | -19.3% | 3.2 | -20.7% | ?
Cc1cccc(C(=O)NNC(=O)c2ccc3ccccc3c2)c1 | · | 6.2% | 9.1% | ? | 6.3% | -5.8%
COc1ccc(CN(C)CC(=O)Nc2ccccc2C(=O)NC2CC2)cc1F | 7.1% | ? | 25.1% | -6.9 | 13.0% | ?
COc1ccc(CNC(=O)N2CCN(c3ccc(F)cc3)CC2)cc1 | -13.5% | 11.0% | 25.6% | 6.7 | 6.2% | 9.2%
Cc1ccc(-c2noc(C3CC(=O)N(c4ccc5c(c4)OCCO5)C3)n2)cc1 (stereo unspecified) | · | -5.4% | · | · | · | -9.4%
COc1ccc(NC(=O)N(C)C[C@H]2OCCCC[C@H](C)Oc3ccc(NS(=O)(=O)c4cn(C)cn4)cc3C(=O)N([C@H](C)CO)C[C@@H]2C)cc1 | · | 12.8% | 2.7% | 34.6 | 5.1% | 9.6%
O=c1nc2s/c(=C\c3ccc(-c4ccccc4[N+](=O)[O-])o3)c(=O)n2nc1-c1ccccc1 | 12.0% | -6.8% | 0.3% | 13.0 | -5.5% | 2.0%
CC(=O)ON=C1C=CC(=C(C#N)c2ccccc2)C=C1 | · | 3.26µM* | 5.8µM* | -111.1* | 7.31µM* | 2.31µM*
COC(=O)C1=CN(c2cc(C)cc(C)c2)C=C(C(=O)OC)C1c1cccc(F)c1 | 11.2% | 13µM* | 9.3% | ? | 0.6% | 18.4µM*
CCCCCCC[C@@H](C/C=C/CCC(=O)N(C)C/C(=C/Cl)C/C(=C\C(=O)N1C[C@H](O)CC1=O)OC)OC | ? | 9.2µM* | ? | -70.6* | 23.1µM* | 9.2µM*
CCOc1ccc(C2C(=O)N(C3CCCCCC3)CC(=O)N2CCC2=CCCCC2)cc1OC (stereo unspecified) | · | 16.4µM* | · | · | · | 23.1µM*
COc1cc(NC(=O)c2sc3ncn(CC(=O)N4CCCCC4)c(=O)c3c2C)cc(OC)c1OC | -4.5% | -16.8% | -6.2% | 0.5 | -6.5% | -26.3%
CCCCOc1ccc(N(CC(=O)NC2CCCCC2)C(=O)c2snc(C(N)=O)c2N)cc1 | 23.5% | 16.4µM* | 23.2% | 16.4 | 21.1% | ?
Cc1cc(C)cc(-n2ccnc2SCC(=O)Nc2ccc(C)cc2C)c1 | · | 20.6µM* | · | · | · | 16.4µM*
Nc1ncnc2c1ncn2[C@@H]1O[C@H](C(=O)N[C@@H](CO)Cc2ccccc2)[C@@H](O)[C@H]1O | · | -11.5% | 18.7% | 0.0 | 27.7% | 0.4%
CCCCN(C(=O)CSc1nn(-c2ccc(F)cc2)c(=S)s1)c1c(N)n(CCCC)c(=O)[nH]c1=O | -19.3% | 29.1µM* | -4.8% | -71.6* | -2.6% | ?
Cc1ncc2c(c1CNC(=O)c1ccccc1F)CCN(C(=O)c1ccccc1-n1cccn1)C2 | · | -28.6% | · | · | · | 11.0%[9.04 µM]
CC(C)=CCc1cc(-c2oc3cc(O)cc(O)c3c(=O)c2O)ccc1O | · | ? | -8.5% | 15.1 | -0.6% | ?
COc1cc(N2CCCC2)c(OC)cc1C=O | ? | ? | -16.9% | -25.8 | -9.9% | ?
CC(C)c1nc2oc3c(N4CCNCC4)ncnc3c2c2c1CCC2 | · | 16.8% | -2.6% | -12.8 | -6.6% | -13.8%
